In the library only some 11% were active in any assay of this set; here they are far more common.
HPGD inh = HPGD (human) dehydrogenase inhibition. P15428. 4.3% of 150,000 active. Potency, µM, for the others: at the top dose activity change, negative = inhibition, most hits filed as inhibitors. purified HPGD, NADH fluorescence kinetic, PGE2 substrate; further: potency means the concentration at half of the fitted maximal effect
Target sequence (P15428 whole entry, looked up): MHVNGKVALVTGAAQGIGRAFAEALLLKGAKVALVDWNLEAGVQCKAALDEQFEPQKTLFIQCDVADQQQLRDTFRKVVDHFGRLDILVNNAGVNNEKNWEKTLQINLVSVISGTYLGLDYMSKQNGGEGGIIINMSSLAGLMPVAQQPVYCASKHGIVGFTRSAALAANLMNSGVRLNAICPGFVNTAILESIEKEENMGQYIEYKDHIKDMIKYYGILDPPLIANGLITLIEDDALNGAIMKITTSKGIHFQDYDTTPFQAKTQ
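NADH formation kinetics: reaction with 30 uM PGE2 and 1 mM NAD+ (final), 20 nM enzyme, Tris-HCl pH 8 with Tween 20, after 15 min compound preincubation at room temperature. Fluorescence change, last versus first of five reads.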
ALDH1A1 block = inhibitors of human aldehyde dehydrogenase 1A1; Potency, µM (doses to about 75.3 µM), for the others: top-dose activity, negative = inhibition, actives largely listed as inhibitors; Purified ALDH1A1, NADH fluorescence, propionaldehyde substrate; 7.3% of 220,000 active; AID 1030;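 further: potency means the concentration at half of the fitted maximal effect; plate controls were no enzyme wells and a reference inhibitor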
PNC inhibitor = blocks assembly of the perinucleolar compartment. PC3M PTB-GFP, PNC prevalence imaging, 16 h; hits give low values. activity change (PNC), negative = inhibition, % at 10 µM. 3.1% of 140,000 active;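 active means readout at or below -70, meaning at least 70% loss of cells showing the perinucleolar compartment, a nuclear body marking cancer cells; inconclusive means readout between -30 and a set limit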;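 further: plate controls were DMSO wells for no effect and camptothecin positive control wells for full effect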
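PC3M cells stably expressing PTB-GFP, 750–1000 cells/well, treated 16 h at 37 °C with compound (23 nl of library stock), in duplicate. After paraformaldehyde fixation and Hoechst stain, imaged at 20x; PNC prevalence scored by image analysis.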
* hit, by the source's call; ? = inconclusive; / = no result given; [ ] = dose if it differs, or a comment. Unless noted, the call rests on the fitted dose curve; in most records, active means well fitted inhibition curve with a large enough effect (not every such curve was filed as active); inconclusive means small, poorly fitted or top-dose-only effect, or another doubt; inactive means no such curve, though single readings can be large or run the other way. Unless noted, on the % scale 0 is the no-effect control and ±100 the full control effect.

SMILES	HPGD inh	ALDH1A1 block	PNC inhibitor
Cc1cc(=O)oc2cc(OCC(=O)N3CCOCC3)ccc12	?	?	-100.0*
Cc1ccc(Nc2nc(CSc3nnc(-c4ccccc4)n3C)cs2)cc1	-21.5%	-23.3%	?
COc1cccc(N2CCN(C3CC(=O)N(c4cccc(Cl)c4)C3=O)CC2)c1 (stereo unspecified)	0.8%	?	5.3
COC(=O)c1c(NC(=O)CN2CCCC(C)C2)c2c(C)cccc2n1C (stereo unspecified)	-4.9%	6.7%	42.5
Cc1ccc2c(c1)-c1ncc(C(=O)c3cc(Br)ccc3O)cc1CO2	/	-15.6%	/
CCOC(=O)C1CCN(C(=O)CCCOc2ccccc2)CC1	-15.4%	?	14.5
COc1ccc(C(=O)NCCSc2ccccc2)cc1OC	/	-0.9%	/
C=CCOC(=O)C1=C[C@H](C2CC2)[C@@H](CCCO)[C@H](OCC)O1	/	28.2µM*	/
O=C(NC(=S)Nc1cccc(NC(=O)c2ccccc2)c1)c1cccc([N+](=O)[O-])c1	-5.2%	?	5.8
Cc1sc(NC(=O)CSc2nnc(C)c(=O)[nH]2)c(C#N)c1C	-16.7%	14.1µM*	12.9
CCOC(=O)N1CCN(C(=O)c2ccc3c(=O)n(CCc4ccccc4)c(=S)[nH]c3c2)CC1	-12.4%	9.9%	70.6
Cc1cc(N2CCN(C(=O)c3ccco3)CC2)n2ncnc2n1	-14.6%	-12.2%	7.8
COc1ccccc1-c1noc(CCC(=O)Nc2cccc(C)c2)n1	-8.7%	1.2%	7.3
Cn1c(CSCc2ccc(Cl)cc2)nnc1SCC(=O)Nc1nc2ccccc2s1	-2.9%	13.3%	-21.4
COc1ccc(C(=O)C2CCCN(C(=O)CCc3ccccn3)C2)c(C)c1 (stereo unspecified)	/	7.4%	/
O=c1[nH]c(CSc2nnc3ccccn23)nc2cc(C(F)(F)F)ccc12	/	1.4%	/
CCCn1c(SCC(=O)Nc2ccccc2CC)nnc1C(C)C	-1.0%	-8.6%	?
CCC(C)[C@H](NC(=O)NCCCn1ccnc1)C(=O)OC (stereo partly specified)	-5.2%	-0.4%	?
COc1ccc(C(=O)NC(CC(=O)O)c2cc([N+](=O)[O-])ccc2Cl)c(SC)c1 (stereo unspecified)	/	8.91µM*	/
O=C(c1ccco1)N1CCN(CC(O)Cn2c3ccccc3c3ccccc32)CC1 (stereo unspecified)	-25.8%	-12.2%	-87.3*
COCc1cc(=O)[nH]c(/N=C(\N)Nc2ccc(C)cc2)n1	-10.2%	-2.5%	47.8
Cn1c(SCC(=O)Nc2ccc3cn[nH]c3c2)nnc1-c1cnccn1	-9.1%	0.6%	-100.0*
CSCCC(NC(=O)c1cc([N+](=O)[O-])ccc1Cl)C(=O)O (stereo unspecified)	-9.7%	2.8%	-82.0*
CCSc1cnn(-c2ccccc2)c(=O)c1SCC	-21.4%	?	60.8
CCN(Cc1ccncc1)Cc1nc(Cc2ccccc2Cl)no1	/	-0.6%	/
SMILES	HPGD inh	ALDH1A1 block	PNC inhibitor
Cc1ccccc1OCCC(=O)OCC(=O)Nc1cc(S(=O)(=O)N2CCOCC2)ccc1Cl	/	2.51µM*	/
Cc1nc(C)c(Oc2cccc(C(F)(F)F)c2)c(=O)[nH]1	/	-7.9%	/
Cc1ccc(C(C(=O)NC2CCCCC2)N(Cc2cccnc2)C(=O)C2COc3ccccc3O2)o1 (stereo unspecified)	-7.9%	12.6µM*	?
NNc1cc([N+](=O)[O-])cc2c1C(=O)N(Cc1ccccc1)S2=O (stereo unspecified)	/	14.1µM*	/
Cc1ccc(-c2nn(C)c(=O)c3ccccc23)cc1S(=O)(=O)NCCN1CCOCC1	?	-3.6%	?
COC(=O)NC(c1ccccc1)[C@@]1(C(=O)OC)CCCC1=O (stereo partly specified)	/	12.2%[13.5 µM]	/
Clc1ccc(OCCCCSc2ncccn2)cc1	-25.4%	-7.0%	7.8
CCCCn1c(SCc2cc(=O)n3ccsc3n2)nc2cc(C(=O)OC)ccc2c1=O	-14.8%	?	39.0
CC(=O)Oc1ccc2oc(C)c(C(=O)N3CCOCC3)c2c1	-4.8%	-2.8%	-20.3
COc1ccc(/C=C(\C#N)C(=O)NCCc2ccccc2)cc1OCc1ccccc1	?	?	47.8
N/C(=N\OC(=O)/C=C/c1ccccc1Cl)c1ccncc1	/	10µM*	/
S=c1[nH]nc(-c2n[nH]c3c2CCC3)n1/N=C/C=C/c1ccco1	/	7.08µM*	/
O=[N+]([O-])c1ccc2c(c1)C(N1CCOCC1)/C(=C/COc1ccc(F)cc1)O2 (stereo unspecified)	-14.2%	?	4.7
COC(=O)CCN(C(=O)c1cccc([N+](=O)[O-])c1)c1ccccn1	/	-0.3%	/
CCOC(=O)c1c(C(F)(F)C(F)(F)C(F)(F)C(F)(F)F)n[nH]c1C	-24.7%	-2.7%	?
CCOC(=O)c1c(NC(=O)c2ccccc2Br)sc2c1CCc1ccccc1-2	14.1µM*	?	34.1
CC(C(=O)Nc1ccc2c(c1)OCCO2)N1CCN(C(=O)c2ccco2)CC1 (stereo unspecified)	-4.9%	4.4%	?
CCCCOc1ccc(Cl)cc1CSc1nnc(C)n1N	-14.2%	3.7%	-97.1*
CCOC(=O)c1sc2nc(-c3ccco3)c3c(c2c1N)CC(C)(C)OC3	?	?	24.5
O=C(CSc1nnc2c(n1)[nH]c1ccc(S(=O)(=O)N3CCOCC3)cc12)Nc1ccc(F)c(F)c1	/	-5.5%	/
COC(=O)CC1C(=O)NCCN1C(=S)Nc1ccccc1Cl (stereo unspecified)	/	-7.2%	/
COCCCNC(=O)COc1ccc(S(=O)(=O)NCc2ccccc2)cc1Cl	-5.9%	8.5%	42.6
Cc1ccc(C(=O)CN2/C(=C(\O)c3ccccc3)C(=O)c3ccccc3S2(=O)=O)c(C)c1	-21.9%	2.82µM*	17.4
NC(=O)COC(=O)CC12CC3CC(CC(Br)(C3)C1)C2	/	3.0%	/
O=C(CN1CCN(S(=O)(=O)c2ccc(Br)cc2)CC1)Nc1ccc2c(c1)OCCO2	-10.0%	25.1µM*	62.0
SMILES	HPGD inh	ALDH1A1 block	PNC inhibitor
CCOC(=O)c1c(C)nc2sc3c(=O)n(-c4ccc(OC)cc4)nnc3c2c1-c1ccc(OC)cc1	-11.6%	-9.2%	-106.0*
NC(=O)CC[C@@H]1NC(=O)[C@@H]2CCCN2C(=O)c2cc([N+](=O)[O-])cc(I)c2NCCCC[C@@H](C(=O)NC(CC(=O)O)C(N)=O)NC1=O (stereo partly specified)	-7.2%	3.6%	51.9
COc1cccc(C(c2sc3nc(C)nn3c2O)N2CCc3ccccc3C2)c1 (stereo unspecified)	11.2µM*	?	14.4
CCOC(=O)CSc1[nH]c(=O)cc(C)c1C#N	-1.5%	5.4%	-17.8
OC1CCC2Cc3ccccc3N=C12 (stereo unspecified)	-5.3%	-8.5%	/
COc1ccc([N+](=O)[O-])cc1NC(=S)NC(NC(=O)C(c1ccccc1)c1ccccc1)C(Cl)(Cl)Cl (stereo unspecified)	-9.6%	20µM*	-6.4
Cc1ccc(-c2cc(C(=O)N/N=C\c3cnn(C)c3C)c3ccccc3n2)cc1C	-10.6%	0.9%	?
CN1C(=O)c2ccc(C(=O)NCc3ccccc3)cc2C1=O	-8.9%	?	-92.4*
O=C(Cc1cccs1)NCc1ccncc1	-13.7%	-7.7%	?
CC(=O)OCCNc1cc(SC(C)C)c2nonc2c1[N+](=O)[O-]	/	3.5%	/

Bioassay records (PubChem)
